{"source": "the OligoGym collection"}
{"molecular_target": "BST2", "assay": "pooled miR-30 sensor sort-seq; sequence = guide strand", "settings": "shRNA"}
{"sequence": "TTGATGGTGAAGATAATCAAGG", "sensor-assay potency score (higher = more potent)": -1.58}
{"sequence": "TTCTCAGTCGCTCCACCTCTGC", "sensor-assay potency score (higher = more potent)": -1.51}
{"sequence": "TTTCTCTTCTCAGTCGCTCCAC", "sensor-assay potency score (higher = more potent)": 0.121}
{"sequence": "TCAGTCGCTCCACCTCTGCAGA", "sensor-assay potency score (higher = more potent)": -1.23}
{"sequence": "TTCTCTTCTCAGTCGCTCCACC", "sensor-assay potency score (higher = more potent)": -0.48}
{"sequence": "TTTAATGTAGTGATCTCTCCCT", "sensor-assay potency score (higher = more potent)": 0.397}
{"sequence": "ATTCTCACGCTTAAGACCTGGT", "sensor-assay potency score (higher = more potent)": -0.0201}
{"sequence": "TTTGTCCTTGGGCCTTCTCTGC", "sensor-assay potency score (higher = more potent)": -1.64}
{"sequence": "TAGTACTTCTTGTCCGCGATTC", "sensor-assay potency score (higher = more potent)": -1.14}
{"molecular_target": "BTAF1", "assay": "pooled miR-30 sensor sort-seq; sequence = guide strand", "settings": "shRNA"}
{"sequence": "TAGAGTGTAATTATACCTCTGT", "sensor-assay potency score (higher = more potent)": 0.377}
{"sequence": "TAAGAGTACAATAATAGTCTTG", "sensor-assay potency score (higher = more potent)": -0.191}
{"sequence": "TTTACTGCTTTTGACAACTTTG", "sensor-assay potency score (higher = more potent)": -1.03}
{"sequence": "TAACCAGTTCACACCATCCTGC", "sensor-assay potency score (higher = more potent)": -0.839}
{"sequence": "TTACTCAACAGTTCCATCCAAA", "sensor-assay potency score (higher = more potent)": -0.305}
{"sequence": "TAGCTTCAACAGCTTGTCCTGC", "sensor-assay potency score (higher = more potent)": -0.281}
{"sequence": "TTGATCTTGCATATTCCTGGGC", "sensor-assay potency score (higher = more potent)": 0.499}
{"sequence": "TAAAGTATTAATTACATCCTGA", "sensor-assay potency score (higher = more potent)": -0.104}
{"sequence": "TAGAACTTTCGGAAGTAGGTTC", "sensor-assay potency score (higher = more potent)": -0.237}
{"sequence": "TAATACTATTTGTTGAAGCTGT", "sensor-assay potency score (higher = more potent)": 0.361}
{"sequence": "TACAGCAACAAAGTGCTCCTAA", "sensor-assay potency score (higher = more potent)": 0.633}
{"sequence": "TTTTGATCTTGCATATTCCTGG", "sensor-assay potency score (higher = more potent)": -0.211}
{"molecular_target": "BVES", "assay": "pooled miR-30 sensor sort-seq; sequence = guide strand", "settings": "shRNA"}
{"sequence": "TTATATCCAAGGCACATCGGTA", "sensor-assay potency score (higher = more potent)": -1.03}
{"sequence": "TAGTCTTCTGAACAAATCTGGA", "sensor-assay potency score (higher = more potent)": -1.1}
{"sequence": "TTCCTTTTCAATCTTTACCGGT", "sensor-assay potency score (higher = more potent)": -0.474}
{"sequence": "TTGTGCATCTGAGTTGATCTAA", "sensor-assay potency score (higher = more potent)": 0.0688}
{"sequence": "TTATCATCTGCAATAATGGTGA", "sensor-assay potency score (higher = more potent)": -0.542}
{"sequence": "TTTTTCACCTTTGTGCATCTGA", "sensor-assay potency score (higher = more potent)": 0.533}
{"sequence": "TTTCATACAAGAAAGGTTCTGA", "sensor-assay potency score (higher = more potent)": 0.905}
{"sequence": "TCTTCTATCGGTTTCATCTTGG", "sensor-assay potency score (higher = more potent)": 0.0355}
{"sequence": "TTCTTCTATCGGTTTCATCTTG", "sensor-assay potency score (higher = more potent)": -0.512}
{"sequence": "ATTTGCTACATGAAAAACCAGA", "sensor-assay potency score (higher = more potent)": -1.03}
{"sequence": "TTAGTCTTCTGAACAAATCTGG", "sensor-assay potency score (higher = more potent)": 0.0292}
{"sequence": "TTCTGCTCCTTCTTCTATCGGT", "sensor-assay potency score (higher = more potent)": 0.109}
{"molecular_target": "BZW1", "assay": "pooled miR-30 sensor sort-seq; sequence = guide strand", "settings": "shRNA"}
{"sequence": "TTACTTCATCTTCAAAACCTTT", "sensor-assay potency score (higher = more potent)": -1.14}
{"sequence": "TGAAACTCCTTCTTTAACCAAA", "sensor-assay potency score (higher = more potent)": -0.866}
{"sequence": "TTGCTCAAGGAAAACACTCTTC", "sensor-assay potency score (higher = more potent)": -0.371}
{"sequence": "TTCAAGAACAGCAGCAGCTTTT", "sensor-assay potency score (higher = more potent)": -0.773}
{"sequence": "TTAACTTGTTAAAAACCTGAGC", "sensor-assay potency score (higher = more potent)": -0.612}
{"sequence": "TTCTTCAGCATTTTTGAGCCAT", "sensor-assay potency score (higher = more potent)": -0.303}
